The text below walks through data of PubChem BioAssay (Tox21).

Values without a mark were called inactive. Results filed as inconclusive are left out. Activity calls are given as the source filed them. Unless noted, calls come from the whole dose curve; as a rule, active = well fitted curve in the direction sought with a large enough effect in the repeat runs; inconclusive = weak or mixed curves; inactive = no such curve, though single readings can be large; an effect the other way counts as inactive or inconclusive.

Assay [1] deals with Luciferin 4-monooxygenase (Photinus pyralis) (UniProt P08659). Nature of the assay: qHTS assay to identify small molecule inhibitors of firefly luciferase (AID 1224835). Note: nearly all actives have a fitted effect of over 25% in size. Note: potency is the fitted concentration of half-maximal effect. An outline of the steps:
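Biochemical qHTS: compounds run as interplate titrations against purified firefly enzyme, with D-luciferin and ATP each at its KM concentration. Light output recorded by CCD imaging.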
For orientation: In qHTS, concentration-response curves come from the screen itself.

The nature of assay [2]: qHTS assay to identify small molecule agonists of the constitutive androstane receptor (CAR) signaling pathway - cell viability counter screen (AID 1224836). Note: nearly all actives have a fitted effect of over 45% in size. Note: potency is the fitted concentration of half-maximal effect. Summed up:
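23 h treatment, 37 C, 5% CO2. Cell line: HepG2 stably expressing hCAR with a CYP2B6-2.2kb construct. Co-treatment: PK11195, 0.75 uM final. Read-out: CellTiter-Fluor fluorescence intensity.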

Assay [3] is described as follows: qHTS assay to identify small molecule antagonists of the constitutive androstane receptor (CAR) signaling pathway - cell viability counter screen (AID 1224837). Note: nearly all actives have a fitted effect of over 45% in size. Note: potency is the fitted concentration of half-maximal effect. An outline of the steps: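 Counter screen run in HepG2-CYP2B6-hCAR cells: 4 hr settle, compound titration (15 concentrations) with 50 nM CITCO, 23 hr at 37 C/5% CO2, CellTiter-Fluor fluorescence.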
The target in assay [4] is Nuclear receptor subfamily 1 group I member 3 (Homo sapiens) (UniProt Q14994). Kind of assay: qHTS assay to identify small molecule agonists of the constitutive androstane receptor (CAR) signaling pathway (AID 1224839).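 Note: HepG2 cells stably carrying human CAR and a CYP2B6 luciferase reporter; nearly all actives have a fitted effect of over 15% in size.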 An outline of the steps:
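Compounds tested at 15 concentrations on HepG2 cells stably harbouring hCAR and CYP2B6-2.2kb reporter constructs, co-treated with PK11195 (0.75 uM final), 24 h at 37 C; luminescent reporter signal quantified.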

Assay [5] can be described thus: qHTS assay to identify small molecule antagonists of the estrogen related receptor signaling pathway with the pleiotropic PPARgamma coactivator (PGC) from Tox21 10K library - cell viability counter screen (AID 1224840; active = well fitted cell-killing curve with a large enough effect in the repeat runs, not every such curve was filed as active; note: nearly all actives have a fitted effect of over 40% in size; note: potency is the fitted concentration of half-maximal effect). An outline of the steps: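 Following seeding of 2,000 PGC/ERR cells/well and 6 hours' incubation, test compounds were delivered in DMSO. The plates then sat 17.5 hours at 37 C before a fluorogenic live-cell protease reagent (CellTiter-Fluor) was read after 30 min.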

The nature of assay [6]: qHTS assay to identify small molecule agonists of the hypoxia (HIF-1) signaling pathway - cell viability counter screen (AID 1224844; calls by dose curve; note: nearly all actives have a fitted effect of over 50% in size; note: potency is the fitted concentration of half-maximal effect). An outline of the steps: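 Cells (HRE-bla ME-180, 2,000 per well) sat 5 hrs at 37C, got compound for 17 hrs, were read for CCF4-AM FRET, and were finally lysed with CellTiter-Glo for a 30 min room-temperature luminescence read.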
Assay [7] can be described thus: qHTS assay to identify small molecule agonists of H2AX (AID 1224845; active = well fitted activation curve with a large enough effect in the signal ratio in the repeat runs, not every such curve was filed as active; the % refers to the signal ratio). An outline of the steps:
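Wild-type CHO-K1 cells, plated overnight, exposed 3hr at 37C to 15 concentrations (0.76% DMSO final). Lysed, then HTRF anti-pH2AX (S139) cryptate and anti-H2AX-d2 antibodies, 24 hr room temperature; 665/620 nm emission read.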

The nature of assay [8]: qHTS assay to identify small molecule agonists of the hypoxia (HIF-1) signaling pathway (AID 1224846; active = well fitted activation curve with a large enough effect in the signal ratio in the repeat runs, not every such curve was filed as active; the % refers to the signal ratio). An outline of the steps:
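A low-serum medium (0.5% dialyzed FBS) holding 2,000 HRE-bla ME-180 cells per well is preincubated for 5 hrs, dosed with compounds by pintool, and kept a further 17 hrs at 37C, 5% CO2 before CCF4-AM FRET detection of beta-lactamase.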

The nature of assay [9]: qHTS RealTime-Glo MT Cell Viability Assay in HepG2 cells - 24 hour (AID 1224867). Note: nearly all actives have a fitted effect of over 50% in size. Note: potency is the fitted concentration of half-maximal effect. An outline of the steps:
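Cell number in HepG2 cultures estimated from NanoLuc luminescence generated by metabolic reduction of a prosubstrate by living cells. The homogeneous, nonlytic format allowed repeated reads at 0, 8, 16, 24, 32 and 40 h of compound exposure.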

Assay [10] in a line: qHTS RealTime-Glo MT Cell Viability Assay in HEK293 cells - 32 hour (AID 1224868). Note: nearly all actives have a fitted effect of over 50% in size. Note: potency is the fitted concentration of half-maximal effect. Summed up:
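Homogeneous bioluminescent viability format in HEK293 cells (600 cells/well). Following 5 h at 37 C/5% CO2, 23 nL compound was pintooled; the signal was measured repeatedly during 40 h incubation.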

Assay [11] is described as follows: A CellTox Green Cytotoxicity Assay to monitor cytotoxicity in HEK293 cells - 0 hour (AID 1224869). Note: nearly all actives have a fitted effect of over 50% in size. Summed up: (§1)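 Fluorescence intensity, read at 0, 8, 16, 24, 32 and 40 h of compound treatment, reflected dye binding to DNA of dead HEK293 cells; compounds (23 nL, DMSO) were added 5 h after plating cells with reagent.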
The nature of assay [12]: qHTS RealTime-Glo MT Cell Viability Assay in HepG2 cells - 40 hour (AID 1224870). Note: nearly all actives have a fitted effect of over 50% in size. Note: potency is the fitted concentration of half-maximal effect. Summed up:
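HepG2 cells (600/well) mixed with RealTime-Glo MT reagent, settled 5 h at 37 C/5% CO2 before compound addition. Nonlytic NanoLuc luminescence from viable-cell prosubstrate reduction read repeatedly during 40 h treatment at 37 C.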

Assay [13] in a line: A CellTox Green Cytotoxicity Assay to monitor cytotoxicity in HEK293 cells - 40 hour (AID 1224871). Note: nearly all actives have a fitted effect of over 45% in size. Note: potency is the fitted concentration of half-maximal effect. An outline of the steps:
as §1

Assay [14] is described as follows: qHTS assay to identify small molecule antagonists of the estrogen related receptor signaling pathway with the pleiotropic PPARgamma coactivator (PGC) from Tox21 10K library (AID 1224841; call rule not given here). An outline of the steps: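 qHTS antagonist format: PGC/ERR cells, 2k/well, compound in DMSO by pin transfer after 6 h attachment, 18 h treatment at 37 C, One-Glo luminescence read at 30 min.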

Assay [15] is described as follows: qHTS assay to identify small molecule agonists of the estrogen related receptor signaling pathway with the pleiotropic PPARgamma coactivator (PGC) from Tox21 10K library (AID 1224842). Note: nearly all actives have a fitted effect of over 15% in size. Note: potency is the fitted concentration of half-maximal effect. An outline of the steps:
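PGC/ERR reporter cell line, 2,000 cells per well, incubated 6 h at 37 C before 23 nL compound in DMSO was added. After 18 h at 37 C, One-Glo luminescence read following 30 min at room temperature.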

Assay [16] concerns the target Thyrotropin receptor (Homo sapiens) (UniProt P16473). Kind of assay: qHTS assay to identify small molecule agonists of the thyroid stimulating hormone receptor (TSHR) signaling pathway (AID 1224843; calls by dose curve; note: nearly all actives have a fitted effect of over 45% in size). Summed up:
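Steps: seed 800 TSHR-HEK293 cells per well; add test compound and hold 30 min at ambient temperature; dispense cAMP-d2 then anti-cAMP cryptate; incubate 1 h at ambient; measure fluorescence intensity.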

A short description of assay [17]: qHTS assay to identify small molecule agonists of H2AX - cell viability counter screen (AID 1224847; calls by dose curve; note: nearly all actives have a fitted effect of over 30% in size; note: potency is the fitted concentration of half-maximal effect). An outline of the steps:
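Compounds tested at 15 concentrations were incubated 3 hr at 37C with wild-type CHO-K1 cells; cellular ATP-based luminescence (CellTiter-Glo) indicated viability.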

Assay [18] in a line: qHTS assay to identify small molecule antagonists of the estrogen related receptor (ERR) signaling pathway from Tox21 library (AID 1224848). Note: nearly all actives have a fitted effect of over 50% in size. Note: potency is the fitted concentration of half-maximal effect. Summed up:
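Luminescent reporter read-out (ONE-Glo) from NTP's ERR cell line after 18 h treatment at 37 C with DMSO-dissolved Tox21 compounds; cells pre-plated 6 h beforehand at 2,000 per well.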

Assay [19] can be described thus: qHTS assay to identify small molecule agonists of the estrogen related receptor (ERR) signaling pathway from Tox21 library (AID 1224849; calls by dose curve; note: nearly all actives have a fitted effect of over 15% in size). The settings on record: ERR reporter cell line, ONE-Glo luciferase, 18 h. Summed up: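 Screening used an NTP-provided ERR luciferase cell line. Compounds in DMSO were added 6 h after seeding and left 18 h at 37 C before a 30 min ONE-Glo step and luminescence reading.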
% is set by controls: 0 for no effect and ±100 for the full control effect.

Sequence of Nuclear receptor subfamily 1 group I member 3 (Homo sapiens) (Q14994 whole entry, looked up): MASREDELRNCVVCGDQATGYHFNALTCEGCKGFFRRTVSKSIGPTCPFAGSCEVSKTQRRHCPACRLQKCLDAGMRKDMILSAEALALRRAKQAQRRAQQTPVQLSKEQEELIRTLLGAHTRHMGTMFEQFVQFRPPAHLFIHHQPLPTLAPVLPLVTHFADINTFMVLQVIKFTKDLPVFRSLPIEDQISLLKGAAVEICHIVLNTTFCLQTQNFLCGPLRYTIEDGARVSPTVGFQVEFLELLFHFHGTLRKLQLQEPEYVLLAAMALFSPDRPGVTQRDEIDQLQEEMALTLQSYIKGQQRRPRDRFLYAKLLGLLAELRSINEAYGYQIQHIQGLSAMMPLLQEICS
Sequence of Luciferin 4-monooxygenase (Photinus pyralis) (P08659 whole entry, looked up): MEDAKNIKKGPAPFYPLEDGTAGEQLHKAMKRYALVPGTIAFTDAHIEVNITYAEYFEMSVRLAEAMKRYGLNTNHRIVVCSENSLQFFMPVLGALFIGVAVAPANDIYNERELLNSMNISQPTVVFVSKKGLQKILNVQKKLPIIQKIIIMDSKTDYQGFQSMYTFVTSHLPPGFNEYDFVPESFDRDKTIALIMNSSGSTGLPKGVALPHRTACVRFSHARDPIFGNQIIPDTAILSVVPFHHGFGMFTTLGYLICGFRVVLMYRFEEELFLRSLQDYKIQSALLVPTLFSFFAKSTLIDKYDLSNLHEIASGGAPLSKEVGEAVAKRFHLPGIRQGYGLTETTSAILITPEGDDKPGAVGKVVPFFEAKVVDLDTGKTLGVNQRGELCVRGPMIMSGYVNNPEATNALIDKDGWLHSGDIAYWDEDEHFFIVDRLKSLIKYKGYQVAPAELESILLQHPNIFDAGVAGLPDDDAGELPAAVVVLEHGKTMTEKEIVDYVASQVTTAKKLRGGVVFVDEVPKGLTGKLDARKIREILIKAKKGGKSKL
Sequence of Thyrotropin receptor (Homo sapiens) (P16473 whole entry, looked up): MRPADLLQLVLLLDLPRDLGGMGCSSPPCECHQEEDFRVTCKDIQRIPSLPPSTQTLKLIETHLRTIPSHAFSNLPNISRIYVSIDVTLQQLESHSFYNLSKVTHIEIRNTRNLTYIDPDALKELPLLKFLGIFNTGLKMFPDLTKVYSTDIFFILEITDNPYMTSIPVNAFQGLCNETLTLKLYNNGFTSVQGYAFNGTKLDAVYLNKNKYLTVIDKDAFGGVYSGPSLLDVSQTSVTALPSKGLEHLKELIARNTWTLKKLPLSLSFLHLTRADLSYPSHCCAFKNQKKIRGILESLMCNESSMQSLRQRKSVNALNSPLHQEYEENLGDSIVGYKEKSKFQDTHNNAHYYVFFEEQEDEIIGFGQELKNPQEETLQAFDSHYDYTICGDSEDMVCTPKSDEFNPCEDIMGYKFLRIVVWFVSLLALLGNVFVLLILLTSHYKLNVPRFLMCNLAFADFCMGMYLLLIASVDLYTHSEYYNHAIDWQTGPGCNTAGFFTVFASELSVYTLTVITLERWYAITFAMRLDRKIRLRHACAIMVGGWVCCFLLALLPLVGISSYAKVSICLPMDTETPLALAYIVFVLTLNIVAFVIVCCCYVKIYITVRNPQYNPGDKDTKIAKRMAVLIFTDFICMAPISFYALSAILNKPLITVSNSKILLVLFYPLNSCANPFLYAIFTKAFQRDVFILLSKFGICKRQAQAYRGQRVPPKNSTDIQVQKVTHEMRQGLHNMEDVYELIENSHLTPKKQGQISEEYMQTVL

For the compound `C#Cc1ccc(-c2ccccc2F)cc1`, the Potency in assay [1] is 30.9 µM (active). The Potency result in [2], in [3], in assay [4], in assay [5], in assay [6] and in assay [7] was “inactive” each time. For the same compound, the Potency result in assay [8], in assay [9], in [10], in assay [11], in assay [12] and in assay [13] was “inactive” each time.
Consider `C=CC(C)(CCC=C(C)C)OC=O` (centres undefined), for which the Potency entry in [1], in assay [2], in assay [3], in assay [4], in [5] and in assay [14] was “inactive” throughout. The Potency entry in assay [15], in assay [16], in assay [6], in [7], in [8] and in assay [17] was “inactive” throughout. In addition, the Potency entry in assay [18], in [9], in assay [10], in assay [11] and in assay [12] was “inactive” in each case. Moreover, in assay [19] (at 92.4 µM (top of the series)), the activity change, positive = activation is 1.64%.
For the compound `CN(C)CCN1CCN(c2cccc(Cl)c2)C1=O`, the Potency result in assay [1], in [2], in [3], in assay [4], in [5] and in [16] was “inactive” in each case. Further, the Potency entry in assay [6], in assay [7], in [8], in assay [17], in [9] and in assay [11] was “inactive” each time. For the same compound, the Potency entry in assay [12] was “inactive”.
For `O[C@@H]([C@H](O)[C@H](O)CBr)[C@H](O)CBr`, the Potency entry in [1], in assay [2], in [3], in [5], in [16] and in assay [6] was “inactive” throughout. Besides, the Potency entry in assay [7], in assay [8], in [17], in [9], in assay [10] and in [11] was “inactive” each time. Also, the Potency entry in [12] and in assay [13] was “inactive” throughout.
With `CCOc1ccc2ccccc2c1C(=O)N[C@@H]1C(=O)N2[C@@H]1SC(C)(C)[C@@H]2C(=O)O`, the Potency result in assay [1], in [2], in assay [3], in assay [5], in [14] and in assay [15] was “inactive” in each case. For the same compound, the Potency entry in assay [16], in assay [6], in assay [7], in [8], in assay [17] and in assay [18] was “inactive” throughout. Also, the Potency entry in assay [9], in assay [10], in [11], in [12] and in assay [13] was “inactive” throughout. The activity change, positive = activation in assay [19] (at 42.5 µM (top of the series)) was -0.57%.
Consider `C=CC(=O)Nc1cc2c(Nc3ccc(F)c(Cl)c3)ncnc2cc1OCCCN1CCOCC1`, for which the Potency result in assay [1], in [4], in assay [14], in assay [16], in assay [7] and in assay [11] was “inactive” in each case. In addition, the Potency is 13.3 µM (active) in [2]; 13.3 µM (active) in assay [3]; 13.3 µM (active) in [5]; 3.76 µM (active) in [15]; 23.9 µM (active) in assay [6]; 16.8 µM (active) in [18]. Further, the Potency is 9.52 µM (active) in assay [10], 10.7 µM (active) in [12] and 10.7 µM (active) in assay [13]. Also, the activity change, positive = activation in assay [19] (at 42.5 µM (top of the series)) was -63.1%.
For the compound `CC(C)(C)c1ccc(C(O)CCCN2CCC(C(O)(c3ccccc3)c3ccccc3)CC2)cc1` (centres undefined), the Potency entry in assay [1] and in assay [4] was “inactive” throughout. Also, the Potency in assay [2] is 23.7 µM (active); in assay [3], 26.6 µM (active); in assay [6], 21.3 µM (active); in [17], 34.8 µM (active); in [9], 6.01 µM (active); in assay [10], 4.77 µM (active). For the same compound, the Potency in [12] is 4.77 µM (active); in assay [13] it was 7.56 µM (active).
With `Cc1cccc(C(=O)O)c1O`, the Potency result in [1], in assay [2], in [3], in assay [5], in assay [14] and in assay [15] was “inactive” throughout. Further, the Potency entry in assay [16], in assay [6], in assay [7], in assay [17], in [18] and in [9] was “inactive” each time. In addition, the Potency entry in [10], in assay [11], in assay [12] and in assay [13] was “inactive” each time. For the same compound, the activity change, positive = activation in assay [19] (at 42.5 µM (top of the series)) was 0.112%.
